Measured values taken from the supplement of paper PMC3414501.
Where a name gives a salt, the structure may show the parent alone.

tested on: S. cerevisiae SK1 pCDA2-eGFP (USY613), sporulating; assay: CDA2-GFP sporulation assay sensitivity score (z-score vs DMSO controls); higher = stronger inhibition of sporulation, active = hit call of the paper;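 active = score above 5; some higher scores were not called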

Row | Compound | CDA2-GFP sporulation assay sensitivity score
1 | CC(CCCCC(=O)Nc1ccc(C(F)(F)F)cc1)NCCc1cnc[nH]1 (configuration not stated) (stock concentration (mM, diluted 1:100): 10) | 2.58 (inactive)
2 | COc1cc(C[C@@H](CO)[C@H](CO)Cc2ccc(O)c(OC)c2)ccc1O [Secoisolariciresinol] (stock concentration (mM, diluted 1:100): 10) | -0.44 (inactive)
3 | CN1CCN2c3ncccc3Cc3ccccc3C2C1 (configuration not stated) [Mirtazapine] (stock concentration (mM, diluted 1:100): 10) | 12.7 (inactive)
4 | COc1ccc(C(=O)NCc2ccc(OCCN(C)C)cc2)cc1OC [Itopride hydrochloride] (stock concentration (mM, diluted 1:100): 8.2) | -0.55 (inactive)
5 | CC(C)[C@H]1CC[C@H](C(=O)N[C@H](Cc2ccccc2)C(=O)O)CC1 [Nateglinide] (stock concentration (mM, diluted 1:100): 10) | 0.06 (inactive)
6 | COc1cc2nc(N3CCN(C(=O)C4CCCO4)CC3)nc(N)c2cc1OC (configuration not stated) [Terazosin] (stock concentration (mM, diluted 1:100): 9.5) | 3.45 (inactive)
7 | O=C(c1ccc(F)cc1)C1CCN(CCn2c(=S)[nH]c3ccccc3c2=O)CC1 [Altanserin] (stock concentration (mM, diluted 1:100): 10) | 2.43 (inactive)
8 | COCCOC(=O)C1=C(C)NC(C)=C(C(=O)OC(C)C)C1c1cccc([N+](=O)[O-])c1 (configuration not stated) [Nimodipine] (stock concentration (mM, diluted 1:100): 10) | 0.44 (inactive)
9 | CCOC(=O)[C@H](CCc1ccccc1)N[C@@H](C)C(=O)N1[C@H](C(=O)O)C[C@@H]2CCC[C@@H]21 [Ramipril] (stock concentration (mM, diluted 1:100): 10) | 0.92 (inactive)
10 | CO[C@H]1/C=C/O[C@@]2(C)Oc3c(C)c(O)c4c(c3C2=O)C2=NC3(CCN(CC(C)C)CC3)NC2=C(NC(=O)/C(C)=C\C=C\[C@H](C)[C@H](O)[C@@H](C)[C@@H](O)[C@@H](C)[C@H](OC(C)=O)[C@@H]1C)C4=O [Rifabutin] (stock concentration (mM, diluted 1:100): 10) | 6 (inactive)
11 | COC(=O)C1=C(C)NC(C)=C(C(=O)OCC(C)C)C1c1ccccc1[N+](=O)[O-] (configuration not stated) [Nisoldipine] (stock concentration (mM, diluted 1:100): 10) | -0.05 (inactive)
12 | CC(C)(C)C(O)/C=C/c1ccc2c(c1)OCO2 (configuration not stated) [Stiripentol] (stock concentration (mM, diluted 1:100): 10) | 5.09 (inactive)
13 | COc1ccnc(C[S+]([O-])c2nc3cc(OC(F)F)ccc3[nH]2)c1OC (configuration not stated) [Pantoprazole sodium] (stock concentration (mM, diluted 1:100): 10) | 0.75 (inactive)
14 | CC(C(O)c1ccc(O)cc1)N1CCC(Cc2ccccc2)CC1 (configuration not stated) [Ifenprodil] (stock concentration (mM, diluted 1:100): 9.2) | 16.1 (active)
15 | O=c1cnn([C@@H]2O[C@H](CO)[C@@H](O)[C@H]2O)c(=O)[nH]1 [6-Azauridine] (stock concentration (mM, diluted 1:100): 10) | 0.6 (inactive)
16 | O=c1[nH]cnc2c1ncn2[C@H]1CC[C@@H](CO)O1 [Didanosine] (stock concentration (mM, diluted 1:100): 10.1) | -0.63 (inactive)
17 | CNC(=C[N+](=O)[O-])NCCSCc1csc(CN(C)C)n1 [Nizatidine] (stock concentration (mM, diluted 1:100): 10) | -0.14 (inactive)
